Bioassay records (PubChem)
Sampled rows, rich in hits. Any-hit rate of the full collection: about 4.2%.
GDH-TPI counter-1: counter-screen for M. tuberculosis FBA inhibitors: GDH-TPI coupled enzymes; inhibition, % at 4.8 µM; 360,000 tested, 1.2% active; GDH-TPI coupled enzyme counterscreen, NADH absorbance; AID 588335; in the data active = inhibition above about 30%;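 also: 0% = DMSO wells and 100% = wells lacking the enzyme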
Mtb bLac sens: beta-lactam sensitization of Mtb H37Rv; M. tuberculosis H37Rv growth with meropenem, percent inhibition; inhibition, % at 25 µM; 330,000 tested, 0.27% active;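 also: growth measured after seven days incubation then overnight dye step; 0% = bacteria only wells and 100% = bacteria with antibiotic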
CCHF vOTU inh-1: CCHFV vOTU protease inhibition; Pep-AMC fluorescence; inhibition, % at 11.5 µM; 370,000 tested, 0.55% active; AID 651958; in the data active = inhibition above about 30%; also: 0% = vehicle wells with enzyme and 100% = no enzyme wells
Mtb FBA inh: inhibits M. tuberculosis FBA enzyme; P9WQA3; purified M. tuberculosis FBA, fluorescence read-out; inhibition, % at 1 µM; 360,000 tested, 2.3% active; in the data active = inhibition above about 27%;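 also: 0% = vehicle and 100% = reference inhibitor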
Target sequence (P9WQA3 whole entry, looked up): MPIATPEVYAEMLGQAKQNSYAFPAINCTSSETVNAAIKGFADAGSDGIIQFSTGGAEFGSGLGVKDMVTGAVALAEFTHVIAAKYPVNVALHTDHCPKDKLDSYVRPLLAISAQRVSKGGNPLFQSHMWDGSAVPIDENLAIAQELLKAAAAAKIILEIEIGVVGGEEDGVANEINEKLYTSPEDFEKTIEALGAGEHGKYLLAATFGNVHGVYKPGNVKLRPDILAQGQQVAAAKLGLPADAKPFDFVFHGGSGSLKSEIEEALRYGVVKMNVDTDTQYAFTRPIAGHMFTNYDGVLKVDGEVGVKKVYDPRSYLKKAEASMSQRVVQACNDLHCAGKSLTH
RecA intein inh: Mtb RecA intein splicing inhibition; P9WHJ3; inhibition, % (concentration not given with the values); cell-free RecA intein splicing, fluorescence; 290,000 tested, 0.75% active; in the data active = inhibition above about 30%;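 also: 0% = vehicle wells and 100% = reference inhibitor control wells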
GFP chromophore: counter-screen: blocks GFP chromophore formation; shares compounds with RecA intein inh; cell-free GFP chromophore formation, fluorescence; EC50, µM; 2,100 tested, 83% active
Mtb FBA confirm: confirmation of M. tuberculosis fructose-bisphosphate aldolase inhibitors. shares compounds with Mtb FBA inh. purified M. tuberculosis FBA, fluorescence read-out. inhibition, % at 1 µM. 5,600 tested, 78% active. AID 651616; in the data active = inhibition above about 27%;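 also: 0% = vehicle wells and 100% = reference inhibitor wells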
GDH-TPI counter-2: counter-screen for M. tuberculosis FBA inhibitors: GDH-TPI coupled enzyme inhibition; shares compounds with Mtb FBA inh; GDH-TPI coupled enzyme counterscreen, fluorescence; inhibition, % at 1 µM; 5,600 tested, 81% active; in the data active = inhibition above about 10%
GDH-TPI dose: GDH-TPI dose response counter-screen for Mtb FBA. shares compounds with Mtb FBA inh. GDH-TPI coupled enzyme assay, fluorescence, artifact counterscreen. IC50, µM. 170 tested, 79% active. AID 652145
CCHF vOTU inh-2: CCHFV vOTU protease inhibition, confirmation | shares compounds with CCHF vOTU inh-1 | 1,900 tested, 17% active | inhibition, % at 11.5 µM | Recombinant CCHFV vOTU, Pep-AMC fluorescence | AID 686976; in the data active = inhibition above about 30%
* marks the source's active call; other numbers are inactive results; ? = inconclusive; . = no result shown; + = active, no number. Unless noted, no rule for the calls is given here.

SMILES | GDH-TPI counter-1 | Mtb bLac sens | CCHF vOTU inh-1 | Mtb FBA inh | RecA intein inh | Mtb FBA confirm | GDH-TPI counter-2 | others
CCOC(=O)c1cc(-c2ccccc2)sc1NC(=O)C(C)C | 1 | 10 | 2 | 37* | 3 | 125* | 113*
Cc1cc(N2CCOCC2)nc2ccc(NC(=O)CCC(=O)N3CCN(c4ccc(F)cc4)CC3)cc12 | 14 | 3 | -7 | 63* | 0 | 84* | 52*
COc1cccc(/C=C/C(=O)OC(C)C(=O)Nc2c(C)n(C)n(-c3ccccc3)c2=O)c1 (stereo not given) | 4 | -2 | -1 | 29* | 2 | 122* | 101*
N#CCC[C@@H]1CC[C@]2(CCCN(Cc3ccc(Cl)cc3)C2)O1 | . | . | -3 | . | . | . | .
O=C(NC1(O)C(=O)c2ccccc2C1=O)c1ccccc1 | 3 | 1 | 49* | 1 | 50* | . | . | GFP chromophore=16*;CCHF vOTU inh-2=31*
CC(Oc1ccc2c3c(c(=O)oc2c1)CCCC3)C(=O)NCc1ccncc1 (stereo not given) | -6 | 5 | -13 | 51* | 1 | 7 | -3
COC(=O)C[C@H]1CC[C@H]2[C@H](COc3ccc(NC(=O)c4cccs4)cc3C(=O)N2C)O1 | . | . | 2 | . | . | . | .
Cc1ccc(C(=O)C2CCN(CC(=O)N3CCOCC3)CC2)cc1 | . | . | -3 | . | . | . | .
CN(Cc1ccccc1)C(=O)OCc1cn(Cc2cccc(Cl)c2)nn1 | . | . | 13 | . | . | . | .
COc1cc2c(cc1OC)C(C1C(=O)CC(C)CC1=O)N(C(=O)CCl)CC2 (stereo not given) | 1 | 3 | -73 | 31* | -8 | 11 | 5 | GDH-TPI dose=>10
O=C(Nc1cccnc1)C1Cc2c(-c3ccc4c(c3)OCO4)ccnc2O1 (stereo not given) | 2 | . | 0 | 54* | . | + | 162*
CCCCCn1nnnc1C1(C)CCSCC(=O)N1Cc1ccco1 (stereo not given) | . | . | -4 | . | . | . | .
O=C(O)CCN1C(=O)c2ccc(NC(=O)Cc3ccc(Cl)cc3)cc2C1=O | 6 | -1 | -38 | 31* | -2 | 167* | 154*
C[C@@H]1COc2cccc(NCCO)c2S(=O)(=O)N1 | . | . | 7 | . | . | . | .
C(#CC1=CCCCC1)CNCC1CC1 | . | . | -3 | . | . | . | .
Cc1[nH]n(-c2ccccc2)c(=O)c1C(c1ccc(C(=O)O)cc1)c1c(C)[nH]n(-c2ccccc2)c1=O | -1 | 6 | 71* | 1 | 96* | . | . | GFP chromophore=1.2*;CCHF vOTU inh-2=-11
CCOC(=O)CNc1c(-c2ccc(O)cc2)nc2ccccn12 | 14 | -3 | -65 | 40* | -23 | 3 | -1
CCC(=O)N(Cc1ccco1)Cc1cc2cc3c(cc2[nH]c1=O)OCO3 | 11 | -2 | -34 | 40* | -2 | + | 152*
COc1ccc(/C=N/n2cnc3c([nH]c4ccc(F)cc43)c2=O)cc1CN1CCCC1 | 10 | -5 | 7 | 0 | 1 | . | .
CN1C(=O)[C@@]2(O[C@H]3C=CC=CN3C3=C2C(=O)CCC3)c2cccc(Br)c21 | . | . | 3 | . | . | . | .
Cc1c(NC(=S)N/N=C/c2ccc(O)cc2)c(=O)n(-c2ccccc2)n1C | 26 | -7 | 8 | -4 | 0 | . | .
COc1cccc(-c2ncn(CCc3ccccc3OC)c2CC(C)C)c1 | . | . | 22 | . | . | . | .
CCOc1ccc(NS(=O)(=O)c2ccc3[nH]c(=O)c(=O)[nH]c3c2)cc1 | 4 | -7 | -5 | -3 | . | . | .
Cc1ccccc1CC(=O)Nc1ccc2c(c1)c(=O)n(C)n2-c1ccccc1F | 13 | . | -67 | 104* | . | 82* | 72*
Cc1ccc(CNC(=O)c2ccc3nc4[nH]c5ccccc5c4nc3c2)cc1 | . | . | 1 | . | -2 | . | .
SMILES | GDH-TPI counter-1 | Mtb bLac sens | CCHF vOTU inh-1 | Mtb FBA inh | RecA intein inh | Mtb FBA confirm | GDH-TPI counter-2 | others
CC(=O)N(C)C1=C(O)c2ccccc2C(=O)C1=O | 13 | ? | 10 | -8 | 10 | . | .
CN(CC(=O)NCc1ccccc1)CC(=O)Nc1ccc(Cl)c(C(F)(F)F)c1 | 7 | -6 | 2 | 34* | . | 92* | 73*
COC(=O)/C(=C/Nc1cccc2ccccc12)[N+](=O)[O-] | -2 | 2 | -29 | 74* | . | 98* | 80*
Cc1c(C)c2ccc(OCC(=O)N(C)C3CCS(=O)(=O)C3)c(C)c2oc1=O (stereo not given) | 8 | -1 | -13 | 89* | 0 | 71* | 64*
COc1cc(C(=O)NCC(=O)OC(C)C(=O)Nc2ncc(Cl)cc2Cl)cc(OC)c1OC (stereo not given) | -4 | 12 | -8 | 48* | 1 | 69* | 74*
CCOc1ccc(NC(=O)c2cc3cc4ccc(OC)cc4nc3o2)cc1 | 8 | 18 | -5 | 0 | -2 | . | .
Nn1c(SCc2ccc(Br)cc2)nnc1-c1n[nH]c2c1CCC2 | . | . | -1 | . | . | . | .
Cc1cc(C[n+]2ccccc2)c2nsnc2c1 | 11 | -5 | -4 | 31* | 0 | 97* | 72*
CCCCn1c(=O)c(-c2ccccc2)c(O)c2ccccc21 | 0 | -2 | 1 | 31* | 3 | 112* | 92*
Cc1cc(Cl)ccc1OCC(=O)O | -6 | 5 | 10 | 0 | -1 | . | .
Cn1c(=O)c(=O)n(C)c2cc(S(=O)(=O)N3CCN(CCO)CC3)ccc21 | . | . | -4 | . | . | . | .
Cc1ccc(OCc2cc(C(=O)N3CCCCCCC3)no2)cc1C | 1 | 7 | 7 | 0 | 4 | . | .
CCOC(=O)CC[C@@]1(C(=O)OCC)C[C@@H](CC(=O)NCc2ccc(C)o2)C(=O)N2CCCC=C21 | . | . | -6 | . | . | . | .
CCNc1oc(/C=C/c2ccc(OCC)cc2)nc1C#N | 17 | 11 | -20 | 29* | . | 86* | 71*
CSc1nc(-c2ccccc2)c(-c2ccccc2)[nH]1 | -6 | -4 | -11 | 50* | -2 | 7 | -4
COc1ccc2cc(C(N)=O)c(=Nc3ccccc3)oc2c1 | 13 | -3 | -12 | 36* | -2 | 10 | -5 | GDH-TPI dose=>10
O=C(Cc1ccccc1)Nc1ccc2c(c1)C(=O)N(CC1CCCO1)C2=O (stereo not given) | 1 | 2 | -53 | 31* | -3 | 149* | 99*
O=C(c1cc(-c2ccco2)nc2ccccc12)N1CCN(Cc2ccccc2)CC1 | 0 | 1 | -55 | 50* | . | 138* | 148*
Cn1c(=O)c2cc(NC(=S)NC3CC3)ccc2n1Cc1cccc(C(F)(F)F)c1 | 8 | . | -28 | 30* | . | 121* | 80*
